UDG counterscr: Primary qHTS assay for inhibitors of Activation Induced Cytidine Deaminase (AID): UDG Counterscreen signal. FRET deamination/UDG coupled assay, UDG read, 4 h. Potency, µM (top dose mostly 115 µM), hits mostly inhibitors. hit rate 0.14% among 91,000. Uracil-DNA glycosylase; further: nearly all actives have a fitted effect of over 65% in size
AID inh: Primary qHTS assay for inhibitors of Activation Induced Cytidine Deaminase (AID): AID signal | Single-stranded DNA cytosine deaminase (Homo sapiens), Q9GZX7 | AID deamination FRET fluorescence, UDG-coupled, 4 h | Potency, µM (doses to about 115 µM), hits mostly inhibitors | hit rate 0.32% among 91,000 | AID 1347428, 2020; further: nearly all actives have a fitted effect of over 25% in size
Target sequence (Q9GZX7 whole entry, looked up): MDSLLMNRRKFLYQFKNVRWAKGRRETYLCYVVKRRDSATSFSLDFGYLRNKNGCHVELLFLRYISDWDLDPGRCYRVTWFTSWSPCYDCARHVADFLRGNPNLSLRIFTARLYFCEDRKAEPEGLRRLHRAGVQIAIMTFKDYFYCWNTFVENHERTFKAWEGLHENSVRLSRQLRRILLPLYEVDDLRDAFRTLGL
Large screens that a line does not name were inactive; ! = not confirmed by another sample. An excerpt weighted towards active compounds, which were near 0.4% of everything screened. The call rests on the fitted dose curve; in most records, active means well fitted curve in the direction sought with a large enough effect; inconclusive means small, poorly fitted or top-dose-only effect, or another doubt; inactive means no such curve, though single readings can be large; an effect the other way counts as inactive or inconclusive.

CCCCCCCCc1ccc(-c2ccc(C(=O)O)cc2)cc1	AID inh 89µM!
CC(=O)C1=CC[C@H]2[C@@H]3CC[C@H]4C[C@@H](O)CC[C@]4(C)[C@H]3CC[C@]12C	none
Cc1cc2oc(=O)cc(CN3CCCCC3C)c2cc1C(C)C (stereo unspecified)	none
COc1ccc(Cl)cc1NC(=O)CSC1=Nc2ccccc2C2=NC(CC(=O)NC3CCCCC3)C(=O)N12 (stereo unspecified)	AID inh 32µM
C=C(C)C1CCC2(COC(=O)CCC(=O)O)CC[C@]3(C)C(CCC4[C@@]5(C)CCC(OC(=O)CCC(=O)O)C(C)(C)C5CC[C@]43C)C12 (stereo partly specified)	AID inh 28µM
CCCCN(C)CC(O)Cn1cc(/C=C/C(=O)c2ccc(OCC)cc2)c2ccccc21 (stereo unspecified)	AID inh inconclusive
CC(C)(C)c1ccc(C(=O)NCC(c2cccs2)S(=O)(=O)c2ccc(F)cc2)cc1 (stereo unspecified)	UDG counterscr 79µM
CCOc1cc([C@H]2[C@@H]3CCCC[C@]3(O)CCN2Cc2ccccc2F)ccc1O	none
CCCCN(CCCC)CC(O)Cn1cc(/C=C/C(=O)c2ccccc2)c2ccccc21 (stereo unspecified)	AID inh 32µM
COc1ccc(S(=O)(=O)N(CC(=O)Nc2cc(C)cc(C)c2)c2ccc(Cl)cc2)cc1	none
NOCC(=O)O	none
CCc1ccc(-n2c(=O)c3c(C)c(C(=O)N(C)C)sc3n(Cc3ccccc3F)c2=O)cc1	none
C=C(C)[C@@H]1CCC2(COC(C)=O)CC[C@]3(C)C(CCC4[C@@]5(C)CCC(=O)C(C)(C)C5CC[C@]43C)C12 (stereo partly specified)	none
CCCCOC(=O)c1ccc(NC(=O)c2sc3nc(C)cc(C)c3c2N)cc1	none
COc1ccc(S(=O)(=O)N(CC(=O)NC(C)c2ccccc2)c2ccc(C)cc2)cc1OC (stereo unspecified)	UDG counterscr inconclusive, AID inh 45µM
Oc1ccc(NCc2ccc(OCc3ccccc3)cc2)cc1	AID inh 2.8µM
COc1ccc(S(=O)(=O)N(CC(=O)NCc2ccccc2)c2ccc(C)cc2)cc1OC	none
Cc1c(C(=O)N(C)C)sc2c1c(=O)n(-c1ccc(F)cc1)c(=O)n2Cc1ccccc1C#N	UDG counterscr 89µM
Oc1ccc(NCc2ccc(OCc3ccccc3Cl)cc2)cc1	UDG counterscr 79µM, AID inh 35µM
CCOCCCn1c(=N)c(C(=O)NC(C)c2ccccc2)cc2c(=O)n3cccc(C)c3nc21 (stereo unspecified)	AID inh 22µM
O=C(Nc1cccc(C(=O)N2CCN(c3ccccc3)CC2)c1)c1nsc2ccccc12	none
CCCNC(=O)C1CCC(Cn2c(=O)c3sccc3n(CC(=O)N3CCCC3)c2=O)CC1 (stereo unspecified)	none
Cc1cccn2c(=O)c3cc(C(=O)NC(C)c4ccccc4)c(=N)n(CCOCCO)c3nc12 (stereo unspecified)	none
CCOc1ccc(-c2nn(-c3ccccc3)cc2C2NC(=O)NC(C)=C2C(=O)OC(C)C)cc1C (stereo unspecified)	UDG counterscr inconclusive, AID inh 45µM!
CC(C)(C)c1ccc(C(=O)NCC(c2cccs2)S(=O)(=O)c2cccs2)cc1 (stereo unspecified)	AID inh inconclusive
CCn1cc2nc(SCc3cccc(Cl)c3)n(Cc3ccc(C)cc3)c(=O)c2n1	none
CCOc1ccc(NC(=O)CC2C(=O)N(c3ccc(OC)cc3)C(=O)N2CCC2=CCCCC2)cc1 (stereo unspecified)	none
O=C(CC1N=C2c3ccccc3N=C(SCc3ccc(Cl)cc3)N2C1=O)NC1CCCCC1 (stereo unspecified)	none
CCc1ccccc1Nc1nn2c(=O)c3ccc(C(=O)NCc4cccs4)cc3nc2s1	AID inh 32µM
CCOC(=O)C1=C(C)NC(=O)NC1c1cn(-c2ccccc2)nc1-c1ccc(OCC)cc1 (stereo unspecified)	AID inh inconclusive
CCc1ccc(NC(=O)c2oc3c(c2C)-c2[nH]ncc2CC3)cc1	AID inh inconclusive
Cc1ccccc1C(=O)N1CCN(c2oc(-c3ccc(F)cc3)nc2C#N)CC1	none
CC(=O)O[C@H]1C[C@@H]2CC[C@@H]3[C@H](CC[C@@]4(C)[C@H]3C[C@H]([N+]3(C)CCCCC3)[C@@H]4OC(C)=O)[C@@]2(C)C[C@@H]1[N+]1(C)CCCCC1	AID inh 22µM
COC(=O)C1=C(C)NC(=O)NC1c1cn(-c2ccccc2)nc1-c1ccc(OC)c(Cl)c1 (stereo unspecified)	none
O=C(C1=C(O)C(=O)N(c2nc3ccc(Cl)cc3s2)C1c1ccco1)c1ccco1 (stereo unspecified)	AID inh 50µM
CCn1c(=O)n(-c2ccc3c(c2)OCO3)c2nc(-c3cc(OC)ccc3OC)nc(C(N)=O)c21	none
Cc1cc(NC(=O)c2oc3c(c2C)-c2[nH]ncc2CC3)ccc1Br	AID inh 35µM
O/N=C\c1ccc(OCc2ccccc2Cl)cc1	none
COc1ccc(N(C)C(=O)c2cn(C3CCCCC3)c(=O)c3c2c2ccccc2n3C)cc1	UDG counterscr inconclusive, AID inh 40µM
Cc1ccccc1CNC(=O)Cn1cnc(NC(=O)c2ccccc2)n1	none
CCOc1ccc(-c2nn(-c3ccccc3)cc2C2NC(=O)NC(C)=C2C(=O)OC(C)C)cc1 (stereo unspecified)	UDG counterscr inconclusive, AID inh 45µM
CC1Sc2ccc(C(=O)NNC(=O)CSc3cccc4cccnc34)cc2NC1=O (stereo unspecified)	AID inh 22µM
CCn1cc2nc(SCc3cccc(C(F)(F)F)c3)n(CCc3ccccc3)c(=O)c2n1	AID inh inconclusive
C=C(Cl)COC(=O)c1ccc2c(c1)NC(=O)C(C)S2 (stereo unspecified)	none
COc1c(Cl)cc(C(=O)N(Cc2ccc(C)o2)C2CCS(=O)(=O)C2)cc1Cl (stereo unspecified)	UDG counterscr 89µM
O=Cc1ccc(OCc2ccccc2Cl)cc1	none
CC1Cc2cc(S(=O)(=O)NCc3ccc(F)cc3)ccc2N1C(=O)C1CCC1 (stereo unspecified)	none
CCCOc1ccccc1Oc1ncccc1CNC(=O)Nc1ccccc1	none
CCn1cc2nc(SCc3cccc(C)c3)n(CCc3ccccc3)c(=O)c2n1	AID inh 35µM
COc1cc(NC(=O)c2cn(C3CCCC3)c(=O)c3c2c2ccccc2n3C)cc(OC)c1OC	none
O=C(NCc1cccs1)c1ccc2c(=O)n3nc(Nc4ccccc4)sc3nc2c1	none
c1ccc(CNCc2ccc(OCc3ccccc3)cc2)cc1	none
Cc1ccc(NC(=O)CCCc2nc3ccccc3o2)c(C)c1	none
CCn1cc2nc(SCc3cccc(C(F)(F)F)c3)n(Cc3ccc(Cl)cc3)c(=O)c2n1	AID inh 25µM
Cc1[nH]c(=O)[nH]c(=O)c1S(=O)(=O)N1CCN(c2ccccc2Cl)CC1	AID inh inconclusive
COc1ccc(CNC(=O)C2CCN(c3nnc(C)c4c(C)n(-c5ccc(C)cc5)nc34)CC2)cc1	none
CCCCCc1ccc(-c2ccc(C(=O)O)cc2)cc1	none
Cc1ccc(CN(C(=O)COc2ccc(Cl)cc2Cl)C2CCS(=O)(=O)C2)o1 (stereo unspecified)	none
Cc1ccc2nc(N3C(=O)C(O)=C(C(=O)c4ccco4)C3c3ccc(O)cc3)sc2c1 (stereo unspecified)	none

Screens deposited in PubChem by National Center for Advancing Translational Sciences (NCATS).
